# Assay results reported in publication PMC7862700, “An all-to-all approach to the identification of sequence-specific readers for epigenetic DNA modifications on cytosine”.
# Assays:
# Assay in all cases: DAPPL (digital affinity profiling via proximity ligation, sequencing); 10 mM Tris-HCl pH 7.5, 50 mM NaCl, 1 mM DTT, 4% glycerol, room temperature, 30 min; GST-TFs on glutathione beads, 16-mer random dsDNA library, 0.1% formaldehyde crosslink after washing; high values mean tight binding
# FEV = target: T1, FEV (Homo sapiens, UniProt Q99581 1-238); conditions: protein: recombinant; tags: N-terminal GST; dsDNA, one strand shown
# T1 sequence: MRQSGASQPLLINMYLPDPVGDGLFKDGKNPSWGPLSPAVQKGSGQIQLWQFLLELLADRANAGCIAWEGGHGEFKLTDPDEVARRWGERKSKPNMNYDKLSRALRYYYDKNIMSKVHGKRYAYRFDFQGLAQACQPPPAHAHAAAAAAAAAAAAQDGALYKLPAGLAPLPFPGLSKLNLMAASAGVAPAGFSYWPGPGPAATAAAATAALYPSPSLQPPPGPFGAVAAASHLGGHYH
# In short: (§1)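 Each value of binding signal is a hexamer's read frequency for a factor divided by the same hexamer's frequency in the tag-only sample. Barcoded, bead-captured GST fusions of human transcription factors made in yeast were pooled with that sample and incubated with 200 nmole of a random double-stranded 16-mer DNA library in Tris/NaCl/DTT/glycerol buffer at room temperature for 30 min. Washing, 0.1% formaldehyde crosslinking, proximity ligation, PCR and Illumina NextSeq500 sequencing followed.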
# ETV5 = ETV5 (Homo sapiens, UniProt P41161 1-510); conditions: protein: recombinant; tags: N-terminal GST; dsDNA, one strand shown
# ETV5, sequence (P41161 whole entry): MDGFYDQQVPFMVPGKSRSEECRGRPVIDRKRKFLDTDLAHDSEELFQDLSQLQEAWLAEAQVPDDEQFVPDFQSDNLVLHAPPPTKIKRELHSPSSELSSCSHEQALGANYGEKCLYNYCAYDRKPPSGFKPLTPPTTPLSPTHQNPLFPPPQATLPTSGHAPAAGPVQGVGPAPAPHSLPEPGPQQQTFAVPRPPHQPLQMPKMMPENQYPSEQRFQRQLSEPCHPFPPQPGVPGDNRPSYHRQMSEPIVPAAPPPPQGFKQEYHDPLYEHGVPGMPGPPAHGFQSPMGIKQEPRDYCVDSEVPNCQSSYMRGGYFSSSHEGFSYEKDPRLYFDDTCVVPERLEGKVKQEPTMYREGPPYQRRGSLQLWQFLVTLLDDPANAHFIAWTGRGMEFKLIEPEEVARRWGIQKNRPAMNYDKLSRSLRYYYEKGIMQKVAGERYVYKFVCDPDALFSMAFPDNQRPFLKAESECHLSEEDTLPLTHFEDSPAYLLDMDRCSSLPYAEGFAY
# In short: as §1
# HSF1 = HSF1 (Homo sapiens, UniProt Q00613 1-529); conditions: protein: recombinant; tags: N-terminal GST; chain copies: 3; dsDNA, one strand shown
# HSF1, sequence (Q00613 whole entry): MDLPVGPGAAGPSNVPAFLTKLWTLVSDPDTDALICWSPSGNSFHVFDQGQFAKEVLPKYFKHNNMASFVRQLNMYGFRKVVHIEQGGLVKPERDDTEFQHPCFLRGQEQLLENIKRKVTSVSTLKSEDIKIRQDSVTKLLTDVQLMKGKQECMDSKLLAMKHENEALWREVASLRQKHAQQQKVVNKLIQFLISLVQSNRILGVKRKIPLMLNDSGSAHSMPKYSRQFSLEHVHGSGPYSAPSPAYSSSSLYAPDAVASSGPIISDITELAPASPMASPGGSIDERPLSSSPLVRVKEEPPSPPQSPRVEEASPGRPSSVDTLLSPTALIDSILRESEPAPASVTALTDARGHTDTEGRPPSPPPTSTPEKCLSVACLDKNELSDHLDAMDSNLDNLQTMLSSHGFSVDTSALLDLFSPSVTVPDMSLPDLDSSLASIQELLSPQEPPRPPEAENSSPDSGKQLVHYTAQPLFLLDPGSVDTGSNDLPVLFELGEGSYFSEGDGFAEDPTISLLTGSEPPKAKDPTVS
# In short: as §1
# SPIC = target: T2, SPIC (Homo sapiens, UniProt Q8N5J4 1-248); conditions: protein: recombinant; tags: N-terminal GST; dsDNA, one strand shown
# T2 sequence: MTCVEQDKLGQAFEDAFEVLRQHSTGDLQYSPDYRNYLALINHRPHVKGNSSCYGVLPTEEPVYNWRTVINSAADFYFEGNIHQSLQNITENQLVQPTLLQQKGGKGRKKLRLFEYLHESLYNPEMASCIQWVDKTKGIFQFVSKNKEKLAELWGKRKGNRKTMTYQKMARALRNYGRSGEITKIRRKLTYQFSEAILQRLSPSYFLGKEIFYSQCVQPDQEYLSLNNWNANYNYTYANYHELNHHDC
# In short: as §1
# ELF4 = ELF4 (Homo sapiens, UniProt Q99607 1-663); conditions: protein: recombinant; tags: N-terminal GST; dsDNA, one strand shown
# ELF4, sequence (Q99607 whole entry): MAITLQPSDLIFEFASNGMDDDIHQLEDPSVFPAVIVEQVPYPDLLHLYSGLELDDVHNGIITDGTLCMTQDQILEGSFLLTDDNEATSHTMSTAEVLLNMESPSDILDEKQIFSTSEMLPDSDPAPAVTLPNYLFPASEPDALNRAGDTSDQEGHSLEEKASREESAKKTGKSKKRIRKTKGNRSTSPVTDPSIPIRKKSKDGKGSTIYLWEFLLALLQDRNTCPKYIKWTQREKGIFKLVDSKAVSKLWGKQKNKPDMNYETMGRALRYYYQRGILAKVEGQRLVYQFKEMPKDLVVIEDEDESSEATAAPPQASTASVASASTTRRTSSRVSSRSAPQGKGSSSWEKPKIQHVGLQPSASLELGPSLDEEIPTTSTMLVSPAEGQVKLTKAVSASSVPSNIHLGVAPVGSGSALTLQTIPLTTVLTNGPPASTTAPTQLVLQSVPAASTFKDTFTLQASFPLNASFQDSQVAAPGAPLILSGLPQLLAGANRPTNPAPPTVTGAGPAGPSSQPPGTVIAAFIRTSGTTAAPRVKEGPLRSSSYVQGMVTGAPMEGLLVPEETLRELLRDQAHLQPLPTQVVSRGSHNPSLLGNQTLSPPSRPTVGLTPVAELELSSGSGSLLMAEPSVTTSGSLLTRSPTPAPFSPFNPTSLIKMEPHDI
# In short: as §1
# ELK4 = target: T3, ELK4 (Homo sapiens, UniProt P28324-2 1-405); conditions: protein: recombinant; tags: N-terminal GST; dsDNA, one strand shown
# T3 sequence: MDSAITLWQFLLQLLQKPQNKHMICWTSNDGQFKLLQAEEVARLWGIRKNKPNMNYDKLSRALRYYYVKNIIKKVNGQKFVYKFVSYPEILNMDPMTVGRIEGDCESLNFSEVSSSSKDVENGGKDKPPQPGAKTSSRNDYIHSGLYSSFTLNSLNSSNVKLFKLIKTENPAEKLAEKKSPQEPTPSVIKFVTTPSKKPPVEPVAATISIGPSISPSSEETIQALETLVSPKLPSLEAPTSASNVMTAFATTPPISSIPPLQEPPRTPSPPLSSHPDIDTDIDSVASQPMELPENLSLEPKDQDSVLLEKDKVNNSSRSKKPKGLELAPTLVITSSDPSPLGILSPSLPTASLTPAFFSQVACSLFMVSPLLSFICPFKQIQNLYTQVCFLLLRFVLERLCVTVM
# In short: as §1
# ETV2 = target: T4, ETV2 (Homo sapiens, UniProt O00321 1-342); conditions: protein: recombinant; tags: N-terminal GST; dsDNA, one strand shown
# T4 sequence: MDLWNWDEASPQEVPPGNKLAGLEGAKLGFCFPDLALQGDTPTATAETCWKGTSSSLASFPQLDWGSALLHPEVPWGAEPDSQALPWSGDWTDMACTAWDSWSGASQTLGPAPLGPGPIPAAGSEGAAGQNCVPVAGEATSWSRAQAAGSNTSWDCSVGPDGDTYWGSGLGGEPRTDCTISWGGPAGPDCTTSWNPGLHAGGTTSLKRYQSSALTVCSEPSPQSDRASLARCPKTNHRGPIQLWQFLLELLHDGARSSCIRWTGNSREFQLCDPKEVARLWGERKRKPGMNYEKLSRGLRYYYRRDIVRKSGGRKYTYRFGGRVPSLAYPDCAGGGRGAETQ
# In short: as §1
# ELF3 = target: T5, ELF3 (Homo sapiens, UniProt P78545 1-371); conditions: protein: recombinant; tags: N-terminal GST; dsDNA, one strand shown
# T5 sequence: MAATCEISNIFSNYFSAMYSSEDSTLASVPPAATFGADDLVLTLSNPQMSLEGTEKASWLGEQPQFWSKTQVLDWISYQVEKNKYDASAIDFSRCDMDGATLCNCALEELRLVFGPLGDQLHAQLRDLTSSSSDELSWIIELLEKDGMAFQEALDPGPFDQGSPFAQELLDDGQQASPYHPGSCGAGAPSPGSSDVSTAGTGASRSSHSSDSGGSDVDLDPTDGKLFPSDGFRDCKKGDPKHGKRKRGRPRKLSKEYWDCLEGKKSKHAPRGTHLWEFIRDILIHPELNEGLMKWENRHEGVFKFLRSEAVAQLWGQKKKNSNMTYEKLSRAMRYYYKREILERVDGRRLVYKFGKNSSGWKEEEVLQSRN
# In short: as §1
# ETV1 = ETV1 (Homo sapiens, UniProt P50549 1-477); conditions: protein: recombinant; tags: N-terminal GST; dsDNA, one strand shown
# ETV1, sequence (P50549 whole entry): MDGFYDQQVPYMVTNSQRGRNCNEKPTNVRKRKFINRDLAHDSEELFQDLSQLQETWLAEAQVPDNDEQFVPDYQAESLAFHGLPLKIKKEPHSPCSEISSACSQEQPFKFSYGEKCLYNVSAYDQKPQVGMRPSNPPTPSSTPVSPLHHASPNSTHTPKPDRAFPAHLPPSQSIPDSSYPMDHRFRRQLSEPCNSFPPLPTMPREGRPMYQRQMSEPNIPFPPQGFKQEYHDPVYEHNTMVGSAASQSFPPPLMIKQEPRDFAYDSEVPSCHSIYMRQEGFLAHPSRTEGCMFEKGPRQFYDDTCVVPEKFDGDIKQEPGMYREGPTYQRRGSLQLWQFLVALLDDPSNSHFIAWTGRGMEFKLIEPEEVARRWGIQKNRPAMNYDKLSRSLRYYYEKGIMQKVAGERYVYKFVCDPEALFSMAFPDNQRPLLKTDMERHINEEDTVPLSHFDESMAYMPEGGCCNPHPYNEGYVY
# In short: as §1
sequence,measurement,setting,value
TGCTAC,binding signal,FEV,"1.36 fold enrichment (6-mer frequency, TF over GST control)"
same,binding signal,ETV5,"1.25 fold enrichment (6-mer frequency, TF over GST control)"
same,binding signal,HSF1,"1.03 fold enrichment (6-mer frequency, TF over GST control)"
same,binding signal,SPIC,"1.41 fold enrichment (6-mer frequency, TF over GST control)"
same,binding signal,ELF4,"1.23 fold enrichment (6-mer frequency, TF over GST control)"
same,binding signal,ELK4,"1.4 fold enrichment (6-mer frequency, TF over GST control)"
same,binding signal,ETV2,"1.24 fold enrichment (6-mer frequency, TF over GST control)"
same,binding signal,ELF3,"1.25 fold enrichment (6-mer frequency, TF over GST control)"
same,binding signal,ETV1,"1.42 fold enrichment (6-mer frequency, TF over GST control)"
